Measured values published in PubChem BioAssay AID1159580 (chemical genetic matrix, 2015).
The whole screen tested about 5,500 compounds, of which about 2,000 (36%) were called active. Roughly 18% stayed inconclusive and do not appear here. Rule as the data show it: active = normalized growth mostly below about 0.91 (no sharp cut-off); inconclusive = no clear call, values can overlap the other calls; inactive = mostly above about 0.92. The list shows a part of the results.

Test: chemical genetic growth profiling, strain panel (AID 1159580);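 also: tested at 20 µM; growth read once vehicle control cultures reached saturation at 30 °C; 1 = growth at the plate median or of vehicle wells; lower values mean less growth of the strain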
Conditions: S. cerevisiae deletion strains, growth OD

Measured: normalized growth

O=C(O)CN(CC(=O)O)Cc1cc2c(-c3ccccc3C(=O)O)c3cc(CN(CC(=O)O)CC(=O)O)c(=O)cc-3oc2cc1O
active: locus YAL026C, strain drs2, active compounds read low 0.904 | locus YDR137W, strain rgp1, active compounds read low 0.829 | locus YER015W, strain faa2, active compounds read low 0.897 | locus YHR027C, strain rpn1, active compounds read low 0.874
inactive: locus YAL013W, strain DEP1, active compounds read low 1 | locus YAL021C, strain ccr4, active compounds read low 0.934 | locus YAL030W, strain snc1, active compounds read low 0.962 | locus YBL061C, strain skt5, active compounds read low 0.965 | locus YBR009C, strain hhf1, active compounds read low 0.931 | locus YBR021W, strain FUR4, active compounds read low 0.981 | locus YBR023C, strain chs3, active compounds read low 0.981 | locus YBR171W, strain sec66, active compounds read low 0.965 | locus YBR229C, strain ROT2, active compounds read low 1.01 | locus YBR231C, strain swc5, active compounds read low 0.943 | locus YBR279W, strain paf1, active compounds read low 0.967 | locus YCL011C, strain gbp2, active compounds read low 0.962 | locus YCL016C, strain dcc1, active compounds read low 0.976 | locus YCL029C, strain bik1, active compounds read low 1.02 | locus YCL061C, strain MRC1, active compounds read low 0.937 | locus YCL069W, strain vba3, active compounds read low 0.975 | locus YCR088W, strain abp1, active compounds read low 0.995 | locus YDL005C, strain med2, active compounds read low 0.982 | locus YDL035C, strain GPR1, active compounds read low 0.997 | locus YDL040C, strain nat1, active compounds read low 0.964 | locus YDL074C, strain BRE1, active compounds read low 0.991 | locus YDL101C, strain DUN1, active compounds read low 1.01 | locus YDL134C, strain PPH21, active compounds read low 1.01 | locus YDL185W, strain tfp1, active compounds read low 0.986 | locus YDL192W, strain arf1, active compounds read low 1.02 | locus YDR001C, strain nth1, active compounds read low 0.965 | locus YDR069C, strain doa4, active compounds read low 0.951 | locus YDR101C, strain arx1, active compounds read low 1.01 | locus YDR150W, strain NUM1, active compounds read low 1.02 | locus YDR159W, strain sac3, active compounds read low 0.96 | locus YDR162C, strain NBP2, active compounds read low 0.984 | locus YDR195W, strain ref2 1.04 | locus YDR297W, strain sur2, active compounds read low 0.951 | locus YDR318W, strain mcm21, active compounds read low 1.02 | locus YDR334W, strain swr1, active compounds read low 0.955 | locus YDR335W, strain msn5, active compounds read low 0.932 | locus YDR388W, active compounds read low 1.02 | locus YDR392W, strain spt3, active compounds read low 0.914 | locus YDR502C, strain sam2, active compounds read low 1.02 | locus YEL003W, strain gim4, active compounds read low 0.948 | locus YEL037C, strain rad23, active compounds read low 0.971 | locus YEL061C, strain CIN8 (second series), active compounds read low 0.963 | locus YEL061C, strain CIN8, active compounds read low 1 | locus YER016W, strain bim1, active compounds read low 0.986 | locus YER110C, active compounds read low 1.03 | locus YER111C, strain swi4, active compounds read low 0.934 | locus YER155C, strain BEM2 (second series), active compounds read low 1 | locus YER155C, strain BEM2, active compounds read low 1 | locus YER167W, strain BCK2, active compounds read low 1.02 | locus YFR010W, strain ubp6, active compounds read low 0.992 | locus YGL078C, strain dbp3, active compounds read low 1.02 | locus YGL086W, strain mad1, active compounds read low 1.01 | locus YGL167C, strain pmr1, active compounds read low 0.967 | locus YGL173C, strain kem1, active compounds read low 0.939 | locus YGL227W, strain vid30, active compounds read low 0.977 | locus YGL240W, strain doc1, active compounds read low 0.977 | locus YGL248W, strain PDE1, active compounds read low 1.01 | locus YGL253W, strain hxk2, active compounds read low 0.934 | locus YGR078C, strain PAC10, active compounds read low 0.997 | locus YGR135W, strain pre9, active compounds read low 1 | locus YGR229C, strain SMI1, active compounds read low 0.976 | locus YGR252W, strain gcn5, active compounds read low 1.05 | locus YHR013C, strain ard1, active compounds read low 0.963 | locus YHR030C, strain SLT2, active compounds read low 1 | locus YHR079C, strain IRE1 (second series), active compounds read low 1.02 | locus YHR094C, strain hxt1, active compounds read low 1.01 | locus YHR129C, strain ARP1, active compounds read low 0.997 | locus YHR142W, strain chs7, active compounds read low 0.945 | locus YHR200W, strain rpn10, active compounds read low 1.02 | locus YIL066C, strain RNR3, active compounds read low 0.992 | locus YIL073C, strain SPO22, active compounds read low 1.08 | locus YIL125W, strain kgd1, active compounds read low 1.01 | locus YIR030C, strain dcg1, active compounds read low 1.02 | locus YJL092W, strain hpr5, active compounds read low 0.977 | locus YJL095W, strain BCK1 (second series), active compounds read low 0.961 | locus YJL095W, strain BCK1, active compounds read low 0.976 | locus YJL115W, strain asf1, active compounds read low 0.947 | locus YJL129C, strain trk1, active compounds read low 0.911 | locus YJL134W, strain LCB3, active compounds read low 1.01 | locus YJL154C, strain vps35, active compounds read low 0.984 | locus YJL164C, strain tpk1, active compounds read low 0.929 | locus YJL166W, strain qcr8, active compounds read low 0.969 | locus YJL168C, strain set2, active compounds read low 1.01 | locus YJL187C, strain SWE1 (second series), active compounds read low 0.992 | locus YJL187C, strain SWE1, active compounds read low 0.963
